In all, about 25,000 sequences were measured (“ln(normalized median fluorescence intensity)”: median about 9.3, highest 2% from about 10 on). The entries come from a sample that favours the highest values as a whole.

The test system of the test is PF3D7_0420300 AP2 domain 1 (GST-tagged). Description: gcPBM binding intensity (ln(normalized median fluorescence intensity)); higher = stronger DNA binding. The procedure, abridged: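 An Agilent 4 × 180k array carrying primer-extended double-stranded 36-bp intergenic genomic probes and negative controls received GST-tagged P. falciparum DNA-binding domains expressed in E. coli, about 25 μg on average, for 1 h. The binding buffer contained 1× PBS, 1% milk, 0.2 mg/ml BSA, 0.5% salmon testes DNA and 0.03% Triton X-100. Binding intensity is the top Masliner-normalised natural-log median intensity across replicate spots of either probe orientation, read after Alexa488 anti-GST antibody staining and a 488 nm scan.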
Take “TATTTTAATGAAGCATTTAAGGGAAAAAAAAAAAAA [TGCATGCA_negctrl_site606]”: the “gcPBM binding intensity (ln)” value was found to be 8.85. The value for “TTATGGTTATACATATGTACATATATATATATATAT [XGTACX_site1494]” was 9.29.

As to “TATATATATTGTTATTGTACACAAATATAGGAAATA [XGTACX_site7110]”, the “gcPBM binding intensity (ln)” value is 9.23. Under “TTTAATTTTTATATAACACACATATTGTAATTATGT [CACACA_site4566]” stands 9.38; under “AACACAGATAAATTAACACACACACCCATATATATA [CACACA_site9310]”, 10.1; under “TATACACATAGACACACACACATACACGCACATACA [CACACA_site6908]”, 10.1.

For “TAGATACATACACGCACACACATATATAAATAAATA [CACACA_site6157]”, the “gcPBM binding intensity (ln)” value is 9.85. Under “CAATCAAATAGACACACACACACCTAAACATAAAAG [CACACA_site7322]” stands 10.1; under “ATAATATAAACATACACACACACATATATATATATA [CACACA_site5591]”, 10. The value for “ATTCATTTTATTTTTTCACACACACCGATATATATA [CACACA_site9097]” was 10. Under “TACACGCTAAAATACACACACACACCCACATATATA [CACACA_site4153]” stands 10.2; under “CACCCACTAATAAACACACACATATATATATATATA [CACACA_site389]”, 9.62; under “TATATATATATATATACATGCATTTCTCATGTACAT [TGCATGCA_site621]”, 9.14. For “TATAAGAATAAAAAGGGTACATAAAATAATAATATA [XGTACX_site2355]”, the “gcPBM binding intensity (ln)” value amounted to 9.55. Under “ATTATAAATAAAATATGTACATATGTATAAATACAT [XGTACX_site4002]” stands 9.21; under “GCGGCGGTATCATGCACACGTATATATTGTAACAGT [CACACA_site4958]”, 9.27. Under “TGAACACGCACAAATACACACAAAAAAAATAAATAA [CACACA_site6257]” stands 9.63; under “AAAAAATATATATTAACACACACACTAATAAAAAAA [CACACA_site8366]”, 10; under “ATAAAATACATATAAACACACATATAAACCGACATA [CACACA_site2477]”, 10. Under “AAAATTCATAAATACACACACGCACATATATATATA [CACACA_site4227]” stands 9.88; under “TAATTAACAAACTATAGTACACAAAATACTTCATAT [XGTACX_site6375]”, 9.44.

As for “AAAAAAAAAAAAAACACACACACACCCAAATACATA [CACACA_site708]”, the “gcPBM binding intensity (ln)” value came out at 9.87.

For the sequence “TATATATGTATCATTACACACATGTATACTTATTTG [CACACA_site4138]”, the “gcPBM binding intensity (ln)” value is 9.71.

For “TTTGTCATTTTATTATGTACTCAGCATATAGGGGGG [XGTACX_site505]”, the “gcPBM binding intensity (ln)” value turned out to be 10.5. The value for “TATACATACCCACCCACACACAAAAAAAAAAAAAAA [CACACA_site4632]” was 9.68. The value for “TATAGAAGCGTTCACACACACACATACATACCCATA [CACACA_site4915]” was 10.3; that for “TTGTTTTGCTAAAAATGTACTCTATATAAAAGCTTT [XGTACX_site4027]” was 8.98; that for “ATTTTCTTTTCCATAGTGCAATATAATTATCCATCA [GTGCAC_site9547]” was 9.29. Under “AAAAGATGCGCATACACACAGATGAATAACAAAAAA [CACACA_site6865]” stands 9.74; under “AAAAGCAAGTTCCAGGGTACATATATATGAAAAAAC [XGTACX_site2408]”, 9.58. On to “AATTCATTATATATACGTACATATTTCTGTATAAAA [XGTACX_site6371]”, for which the “gcPBM binding intensity (ln)” value turned out to be 9.24.

Regarding “ATATATGGGGCGCAGGAAAAGAGTTTTGGAAATAAA [CACACA_negctrl_site1265]”, the “gcPBM binding intensity (ln)” value stood at 9.2. “TATATATATTTATACACACACATATATTTATATATT [CACACA_site484]”: the “gcPBM binding intensity (ln)” value came out at 9.7. The value for “TAACAAAATGTAAATAAACACACATATATATATATA [CACACA_site8352]” was 9.37; that for “TTGGCATACAGACACACACACACACCCCCACATATA [CACACA_site590]” was 10.1. Under “AAATAATATAAATACACACACACATATATAAATACA [CACACA_site4465]” stands 10.2; under “AGATAAAAAAAGTACACACACACATATATATATATA [CACACA_site3072]”, 9.82. Under “AAACCGTGGGAGCACACACACACACCCACCCATATA [CACACA_site332]” stands 10.2.

For “GAATAATCCAAACACACACACACACCCGAATAAATA [CACACA_site482]”, the “gcPBM binding intensity (ln)” value came out at 10.2. For “ACCTATTTCAAACACACACACACACTAGCAAACATA [CACACA_site4695]”, the “gcPBM binding intensity (ln)” value was 10.3. The value for “TATTTACACAAAATAAAATATATTATATATATATAT [TGCATGCA_negctrl_site381]” was 8.93; that for “AAAAAAAAAAAAAACACACACACACGCAGATATATA [CACACA_site6672]” was 10.1.

In the case of “TACACAAGCGGACACACACACATATATATATATATA [CACACA_site4832]”, the “gcPBM binding intensity (ln)” value amounted to 9.81.

In the case of “AATACAATTTATAACACACACACAATAATACATATA [CACACA_site1252]”, the “gcPBM binding intensity (ln)” value is 10.2. In the case of “TTAATTATATTATGCACACACAATTGGAAAAAAAAT [CACACA_site1958]”, the “gcPBM binding intensity (ln)” value is 9.64. The value for “TAAATAAATAAAAAAACACACATATATATATATATA [CACACA_site4029]” was 9.51; that for “AGAAATATCTAATTGTGTACTCAAGAAAAAGTTACG [XGTACX_site372]” was 9.29.

Regarding “ATACATATATTAGGATGTACGTTTATTTTAGTTATT [XGTACX_site7169]”, the “gcPBM binding intensity (ln)” value is 9.47. With “CACAAATATACAAATACACACAAATATACACATATA [CACACA_site7176]”, the “gcPBM binding intensity (ln)” value is 9.77. Under “ATTAATATTTAGACTTGTACATATATAATATATGTC [XGTACX_site3766]” stands 9.2. Under “GCAACAAAAAATCAGACATGCATTTTAAAATGAATA [TGCATGCA_site846]” stands 9.14; under “TACATATACAGACACACACACACACCCCCACAAAAA [CACACA_site495]”, 10.3; under “ATTTTTTTTTTTTTTTTGGGGGGGTATACTTTTAAA [CACACA_negctrl_site1020]”, 10.8. Under “TGCAACAAAATAAACACACACACACCCCCACAAAAA [CACACA_site3388]” stands 10.3; under “ATTGCATATAATGGCACACATAAATCCATAATATAT [CACACA_site297]”, 9.29; under “TATAAATAAATAGATACACACATATTTATAAATACA [CACACA_site6219]”, 9.56.

For “AAAAAAAAAAAACACACACACACACCCATACATACA [CACACA_site707]”, the “gcPBM binding intensity (ln)” value was determined as 10.2. The value for “ATAATTTGGAAACACACACACACACCCACATATATA [CACACA_site2286]” was 10.3.

“TAAAATAAAACAAACACACACACACCGACACAAAAA [CACACA_site5993]”: the “gcPBM binding intensity (ln)” value is 10.2. Take “AATATTTCTATATGAACATGCAATGTATCTTTTTAT [TGCATGCA_site738]”: the “gcPBM binding intensity (ln)” value came out at 9.13. Under “TGGGAGCACAGACACACACACACACCGATATATATA [CACACA_site8001]” stands 10.2; under “TCAAAAATAAAGATCACACATATATATATATATATA [CACACA_site4381]”, 9.2; under “TTTATACTTGTAAATGCACACATAAGATGCGACTAA [CACACA_site8662]”, 9.18.

As for “ACCATACATACATACACACACACACGCATATTTATA [CACACA_site7386]”, the “gcPBM binding intensity (ln)” value was 10.4. Consider “ATATCTTATGTTATCACACACACACGCACAAAACAG [CACACA_site6800]”, for which the “gcPBM binding intensity (ln)” value turned out to be 10.2. The value for “AAAATACATAGACACACACACACACGGATATAAATA [CACACA_site7643]” was 10.2; that for “TATATATACATATACACACACACACCCATATATATA [CACACA_site2246]” was 10.2; that for “ATAAATGACAAATTAACACACATATATTATAGATAT [CACACA_site7770]” was 9.68. Under “ACATATACAAAACACACACACAACGTTTTAATAAAT [CACACA_site1979]” stands 10.1; under “ATATATATATATTACACACACACAAAAAAAATAAAG [CACACA_site118]”, 10.4; under “GTAAGAAACAGACACACACACATATAAATATAAATA [CACACA_site6515]”, 10.1. The value for “TATATAAATATACAAACACACATACAAACATATATA [CACACA_site4754]” was 9.9; that for “CATACTCACCAACACACACACACACCCATATAGAAT [CACACA_site592]” was 10.2; that for “TATATATATATACCTTGTACTTACATTCGCATATAA [XGTACX_site2466]” was 9.32. On to “AAAAAAAAAAAACACACACACAAATACAAATGGTAA [CACACA_site1720]”, for which the “gcPBM binding intensity (ln)” value amounted to 10.1. Regarding “CATAAATACATACATACACACATATATATATATATA [CACACA_site2106]”, the “gcPBM binding intensity (ln)” value turned out to be 9.5. The value for “AATAAATATAAATACACACCCATATATATATATATA [CACACA_site5436]” was 9.45; that for “AAATGTACAGGACGCACACACATATTTATATTTATA [CACACA_site7689]” was 9.67; that for “AAAAACGATTAATGTGTACACACATAGTTATAAACA [CACACA_site8659]” was 9.74. Consider “TATAAATATACACCCACACACATATATATATATATA [CACACA_site3745]”, for which the “gcPBM binding intensity (ln)” value amounted to 9.66. For the sequence “TATTCCCCCAAACACACACACACACCCACATACCAC [CACACA_site2304]”, the “gcPBM binding intensity (ln)” value was determined as 10.3. Under “AAATAAAACAAACACACACACACATACACAAAAAAA [CACACA_site3849]” stands 10.2. As to “TATACTCAGAAACACACACACACACCCAAAAAAAAA [CACACA_site4434]”, the “gcPBM binding intensity (ln)” value was 9.97. The value for “CTCTTGTCATTTTGCACACACACATGTATAGGTTAT [CACACA_site3057]” was 10.2. For the sequence “TAGAAGCATGGACACACACACATACATACCCATACA [CACACA_site4916]”, the “gcPBM binding intensity (ln)” value is 10. Under “CAAAAGAAGGTAAACACACACACACGCATACAAAAA [CACACA_site7724]” stands 10.1. Under “AATATAAGGATATATACACACATAAATACATACATA [CACACA_site7859]” stands 9.89; under “TTTTTTTCACAAAATACACACAATATATTTTATATC [CACACA_site1138]”, 9.25. The value for “AACACCCACAGACACACACACAAAAATGATTAAAAA [CACACA_site2433]” was 9.83.

Regarding “CATAAAATATAAAACACACACACATATATTTATATA [CACACA_site6247]”, the “gcPBM binding intensity (ln)” value was 10. “TTAATCCACAGACACACACACACAAAATAAAATACA [CACACA_site244]”: the “gcPBM binding intensity (ln)” value is 10.2. Under “TAAATATATAAATACACACAAACATACATATATATA [CACACA_site4050]” stands 9.88.

Source of the values: the supplement of paper PMC11417369.
